Shown are actives, neighbours in structure and some others; about 21% of the full set was active somewhere.
Pf growth 48h: P. falciparum growth inhibition at 48 hours (one generation) | P. falciparum luciferase growth in erythrocytes, 48 h | Potency, µM (titrated, usually from 28.7 µM), for the others: top-dose activity change, negative = inhibition, most hits filed as inhibitors | 310,000 compounds, 5.9% hits | AID 504832; note: potency is the fitted concentration of half-maximal effect; % is set by controls: 0 for no effect and ±100 for the full control effect
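Erythrocytes infected with P. falciparum carrying an integrated firefly luciferase reporter (2% hematocrit, 0.1% parasitemia final) were exposed to compounds in RPMI 1640 with 0.5% Albumax at 37 C, 5% CO2. Growth inhibition was scored as reduced luminescence.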
AMA1 RON2 block: AMA1-RON2 (P. falciparum) interaction inhibition | AID 720542 | 360,000 compounds, 0.2% hits | AlphaScreen AMA1-biotinylated RON2 peptide binding | Potency, µM (series often up to 58.2 µM), inactives show top-dose activity change, negative = inhibition, usual class: inhibitors;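 note: potency is the fitted concentration of half-maximal effect; 0% = vehicle wells and -100% = peptide control; nearly all actives have a fitted effect of over 45% in size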
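AMA1 (3D7) with his tag at 25 nM final met compounds first, then biotinylated RON2 peptide at 25 nM; detection used donor plus acceptor beads, 10 µg/mL apiece, read by AlphaScreen after 30 min at room temperature.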
HCV inhibitor: inhibitors of hepatitis C virus infection | Huh7.5.1 HCVcc-Cre infection, luciferase reporter, 44 h | Potency, µM (doses to about 41.8 µM), inactives show at the highest dose activity change, negative = inhibition, actives largely listed as inhibitors | 340,000 compounds, 3.4% hits; note: potency is the fitted concentration of half-maximal effect; % is set by controls: 0 for no effect and ±100 for the full control effect
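Whole-lifecycle infectious HCVcc-Cre system; cells 1,000/well, compound then virus (~0.5 moi) added 4 h after plating, 44 h culture. Luciferase read 15 sec following 15 min substrate incubation, room temp.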
Shiga toxin inh: inhibitors of Shiga toxin in Vero cells; inhibition, % at 38.7 µM; Vero cells, Shiga toxin protein synthesis inhibition reporter; 290,000 compounds, 9.2% hits; in the data active = inhibition mostly above about 28%, no sharp cut-off; inactive = mostly below about 43%; note: 0% is about no effect
Pf growth 96h: inhibits malaria parasite growth, 96 h; P. falciparum luciferase reporter growth, 96 h; Potency, µM (top dose mostly 28.7 µM), for the others: top-dose activity change, negative = inhibition, most hits filed as inhibitors; 320,000 compounds, 6.9% hits; note: potency is the fitted concentration of half-maximal effect; % is set by controls: 0 for no effect and ±100 for the full control effect
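Infected RBCs, 2% Hct / 0.05% parasitemia final; luciferase-reporter P. falciparum; cpd 96 h, 37 C, 5% CO2; luciferase detection reagent; luminescence.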
Cycloheximide cs: counter-screen hit for Shiga toxin inhibitors, cycloheximide; cell reporter, cycloheximide protein synthesis inhibition counterscreen; max response, %; 300,000 compounds, 12% hits; AID 2314; in the data active = max response mostly above about 13%, no sharp cut-off; inactive = mostly below about 14%; note: read at 38.3 µM for the half of the compounds with a filed dose; 0% is about no effect
Active calls of the source: *; ? = inconclusive; nt = not tested or not shown; [ ] = dose if it differs, or a comment. Unless noted, calls come from the whole dose curve; as a rule, active = well fitted curve in the direction sought with a large enough effect; inconclusive = small, poorly fitted or top-dose-only effect, or another doubt; inactive = no such curve, though single readings can be large; an effect the other way counts as inactive or inconclusive.

SMILES | Pf growth 48h | AMA1 RON2 block | HCV inhibitor | Shiga toxin inh | Pf growth 96h | Cycloheximide cs
COc1ccccc1-c1nnc(NC(C)=O)s1 | 196% | 0% | -18% | 49* | 7.4µM* | 38*
CCCN(CC(=O)Nc1ccccc1C)C(=O)COc1c(Cl)cccc1Cl | -7% | -13% | -9% | nt | ? | nt
Cc1cc(C)c(S(=O)(=O)NCCCn2ccnc2)cc1C | 9% | ? | -13% | nt | 13% | -2
COc1ccc(/C=N\Nc2ccc([N+](=O)[O-])cc2[N+](=O)[O-])c(C(=O)O)c1OC | 99% | -9% | 1% | -8 | -6% | 5
Cc1cccc(OCC(=O)Nc2ccc3c(c2)nc(CN2CCCCC2)n3C)c1 | -14% | 3% | ? | 53 | -8% | 29*
CC(C)NC(=O)N[C@H]1CC[C@H](CC(=O)NCc2ccc(Oc3ccccc3)cc2)O[C@@H]1CO | nt | 11% | nt | nt | nt | nt
S=C(NCc1ccncc1)Nc1ccc(Cl)cc1 | -15% | 5% | 0% | 1 | -8% | -3
CC(C)n1nnnc1SCC(=O)Nc1cccc(F)c1 | 21% | -3% | -25% | 29 | -3% | 10
CN(C1CCCCC1)S(=O)(=O)c1ccc(-c2ccccn2)s1 | 5% | 8% | -6% | 15 | -1% | -1
CCOCCn1c(=O)c2c(nc3n2CCCN3CCc2ccccc2)n(C)c1=O | ? | 4% | -4% | -2 | 15µM* | -1
COCCN(C(=O)c1cc(Cl)ccn1)c1c(N)n(Cc2ccccc2)c(=O)[nH]c1=O | -16% | 102%[11.6 µM] | 19% | nt | 4% | nt
COc1c(C(=O)NCCSC(C)(C)C)ccc2ccccc12 | 13% | -16% | 1% | 39* | ? | 13*
O=C(Cc1cccc2ccccc12)N/N=C/c1ccc(Sc2cccc3cccnc23)o1 | nt | nt | nt | -10 | 6.6µM* | -1
O=C1C[C@@H]2c3c(cccc3CN1Cc1ccccc1Br)C[C@@H](O)[C@H]2O | nt | 6% | -1% | nt | nt | nt
Cc1cccc(C)c1NC(=O)/C(C#N)=C/c1ccsc1 | 0% | 19% | 4% | -6 | ? | -3
CCCNC(=O)c1cc(C2CCCN(C(=O)c3ccccc3)C2)on1 (configuration not stated) | nt | 21% | nt | nt | nt | nt
CCC1(c2ccccc2)NC(=O)N(CC(=O)N2CC(=O)Nc3ccccc32)C1=O (configuration not stated) | ? | -3% | 33% | nt | ? | nt
Cc1cccc(N(C(=O)Cn2nnc3ccccc32)C(C(=O)NC(C)(C)C)c2ccsc2)c1 (configuration not stated) | 10µM* | 8% | 5% | -9 | 3.3µM* | 7
CSc1ccccc1C(=O)N(CC1CCCO1)c1c(N)n(Cc2ccccc2)c(=O)[nH]c1=O (configuration not stated) | 2% | -19% | 22% | nt | 23% | nt
O=C(CCCc1ccccc1)Nc1cccnc1 | nt | 2% | 11% | 66* | 21% | 19*
CNc1oc(-c2ccccc2Cl)nc1C#N | 36% | -19% | ? | 48 | 53% | 17*
C#CCN(C(=O)c1ccc(OC2CCN(Cc3ccccn3)CC2)cc1)C1CCCCC1 | ? | 44% | -19% | -6 | 19% | -2
CCOC(=O)c1c(NC(=O)COC)sc(C(C)=O)c1C | 52% | 6% | 28µM* | -2 | 18% | -2
CN(C=[N+](C)C)c1cccc2c1C(=O)c1ccccc1C2=O | 9% | 32µM* | ? | 11 | -13% | 7
CC(NC(=O)C1CCN(S(=O)(=O)c2cc([N+](=O)[O-])ccc2Cl)CC1)c1ccccc1 (configuration not stated) | -14% | 13% | 1% | -8 | -8% | -2
SMILES | Pf growth 48h | AMA1 RON2 block | HCV inhibitor | Shiga toxin inh | Pf growth 96h | Cycloheximide cs
Cc1nc(SCc2ccc(Cl)cc2)ncc1C(=O)O | 12% | 27% | 13% | 60* | ? | 14
Cc1ccc(-n2c(NN)nc3ccccc3c2=O)c(C)c1 | ? | 31% | -10% | -8 | 9.3µM* | -6
COc1ccc2nc(NC(=O)CSc3nccc(C)n3)sc2c1 | 2% | -6% | ? | 22 | 0% | 8
CCCCCC(=O)c1c(C)[nH]c(C(=O)OCC)c1C | ? | -16% | -17% | 104* | ? | 17*
CC(C)c1nnc(NC(=O)COc2ccc3ccccc3c2)s1 | 40% | 13% | 9% | 7 | 38% | -2
CN1CCN(C(=O)C2=C[C@@H](c3csc4ccccc34)C[C@@H](OCc3ccc(CO)cc3)O2)CC1 | ? | -2% | 16% | 9 | ? | 1
CCOc1ccc(C(=O)NCc2ccc3c(c2)OCO3)cc1OCC | 15% | 0% | -14% | nt | -11% | -8
Cc1ccc(C(=O)O/N=C(\N)c2nonc2N)cc1 | 84% | 4% | -5% | 51* | ? | 47*
CCC(=O)Nc1ccc(NC(=O)c2ccccn2)cn1 | 115% | 82% | 12% | 47* | 0% | 35*
O=C(NS(=O)(=O)c1ccc(Cl)cc1)c1ccccc1 | 0% | 0% | 12% | -18 | 14% | -2
Oc1[nH]c2c(Cl)cc(Cl)cc2c1N=NC(=S)NCC1CCCO1 (configuration not stated) | 1.9µM* | 51% | ? | -16 | 6.6µM* | -3
COc1cccc(NS(=O)(=O)NC(=O)c2c[nH]c3ccccc23)c1 | 12µM* | -9% | -1% | 53 | 72% | 45*
Cc1ccc(C2=NN(C(=O)CSc3nc4ncc(Cl)cc4[nH]3)C(c3ccco3)C2)cc1 (configuration not stated) | -13% | 8% | -14% | 27 | 12µM* | 14*
Cc1ccc(-c2noc(C3CCCN(C(=O)c4ccc(F)cc4F)C3)n2)cc1 (configuration not stated) | -24% | -4% | ? | 17 | ? | 15*
COc1ccc(/C=N\NC(=O)c2cccc(F)c2)cc1COc1ccccc1 | nt | 2% | -18% | nt | nt | nt
CC(C)SCCCCOc1ccc2ccccc2c1 | 89% | 21% | 3% | 33 | ? | 39*
CCOC(=O)c1sc2cccc(Cl)c2c1N | -1% | 24% | -2% | 14 | 20% | 3
C#CCOCCOCCOCCNc1nc(N2CCN(C(=O)CCCCCCCCCCNC(=O)[C@H](CCCCN)n3cc(CCO)nn3)CC2)nc(N2CCN(C(=O)CCCCCCCCCCNC(=O)[C@@H]([C@H](C)O)n3cc(C)nn3)CC2)n1 | 0.29µM* | -15% | -13% | nt | ? | nt
COc1ccc(OCc2nnc(SCC(=O)N(C)Cc3ccccc3)n2N)cc1 | -2% | -17% | ? | 13 | -11% | 9
Clc1ccc(Nc2ccc(-n3ccnc3)nn2)cc1Cl | 2.6µM* | 1% | -6% | 22 | 1.9µM* | 2

Screens from PubChem.
